Assay results: PubChem BioAssay (NCI)
The panel holds about 83,000 compounds, 20% with a hit somewhere; the sample as a whole holds those more often.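 96-well plates, one dose, 48 hours. Percent growth reported; active if below 10.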 Values without a mark were called inactive. Activity calls are given as the source filed them.

Experiments:
Assay in all cases: NCI-60 one-dose screen, 48 h (100 = growth as untreated, 0 = no growth, -100 = all killed)
Conditions in all cases: 10 µM unless noted
SR leukemia = test system: SR leukemia
RPMI-8226 leukemia = test system: RPMI-8226 leukemia
OVCAR-8 ovarian = test system: OVCAR-8 ovarian
OVCAR-5 ovarian = test system: OVCAR-5 ovarian
OVCAR-4 ovarian = test system: OVCAR-4 ovarian
SK-OV-3 ovarian = test system: SK-OV-3 ovarian
IGROV1 ovarian = test system: IGROV1 ovarian
OVCAR-3 ovarian = test system: OVCAR-3 ovarian
HS 578T breast = test system: HS 578T breast
NCI/ADR-RES ovarian = test system: NCI/ADR-RES ovarian
T-47D breast = test system: T-47D breast
BT-549 breast = test system: BT-549 breast
MDA-MB-435 melanoma = test system: MDA-MB-435 melanoma
SW-620 colon = test system: SW-620 colon
MCF7 breast = test system: MCF7 breast
HCT-116 colon = test system: HCT-116 colon
HCC-2998 colon = test system: HCC-2998 colon
KM12 colon = test system: KM12 colon

Row | Structure (SMILES) | growth (SR leukemia) | growth (RPMI-8226 leukemia) | growth (OVCAR-8 ovarian) | growth (OVCAR-5 ovarian) | growth (OVCAR-4 ovarian) | growth (SK-OV-3 ovarian) | growth (IGROV1 ovarian) | growth (OVCAR-3 ovarian) | growth (HS 578T breast) | growth (NCI/ADR-RES ovarian) | growth (T-47D breast) | growth (BT-549 breast) | growth (MDA-MB-435 melanoma) | growth (SW-620 colon) | growth (MCF7 breast) | growth (HCT-116 colon) | growth (HCC-2998 colon) | growth (KM12 colon)
1 | CN1CCN(Cc2ccc(NC(=O)c3nc4ccc5[nH]ncc5c4c4c3CCC4)cc2C(F)(F)F)CC1 | -31.6% (active) | -37% (active) | -53.8% (active) | 3.19% (active) | 68.3% | 93.8% | -80.9% (active) | -91.3% (active) | 85.9% | -40.8% (active) | -26.4% (active) | 91.6% | -91.4% (active) | -56.2% (active) | -29.7% (active) | -94.2% (active) | -10.5% (active) | -79.8% (active)
2 | Cc1ccc(S(=O)(=O)C2=C3C(=C(c4ccccc4)c4ccccc43)CN(S(=O)(=O)c3ccc(C)cc3)C2)cc1 | 3.89% (active) | -21.7% (active) | 21.8% | 93.7% | 70.3% | 92.6% | 54% | 56.9% | 62.4% | 27.8% | 12% | -1.45% (active) | 74.2% | -17.7% (active) | 37.6% | 8.4% (active) | 88.9% | 64.1%
3 | Brc1cccc(-c2cc(-c3ccc4c(c3)OCCCO4)[nH]n2)c1 | 41.7% [25 µM] | 57.2% [25 µM] | 69.3% [25 µM] | 63% [25 µM] | 68.1% [25 µM] | 53.1% [25 µM] | 46.8% [25 µM] | 48.7% [25 µM] | 71.1% [25 µM] | 22.1% [25 µM] | 29.2% [25 µM] | 72.8% [25 µM] | -7% [25 µM] (active) | 31.8% [25 µM] | 23.2% [25 µM] | 51.4% [25 µM] | 75.6% [25 µM] | 20% [25 µM]
4 | O=C(Nc1ccncc1)C(=O)c1cn(S(=O)(=O)c2ccc(Cl)cc2)c2ccccc12 | 28.3% | 31.4% | 42.5% | 64.7% | 49% | 91.7% | 39.7% | -22.3% (active) | 13.5% | -4.89% (active) | 41.2% | 39.2% | 0.272% (active) | 10.4% | 16.8% | 15.3% | 54.7% | 19.8%
5 | FC(F)(F)c1cccc(-c2cn3c(ccc4ccccc43)n2)c1 | 95.1% | 94.4% | 94.8% | 102% | 97.7% | 85.7% | 81.5% | 97.2% | 104% | 92.6% | 46.5% | 91.1% | 100% | 89.5% | 41% | 88% | 105% | 91%
6 | CCN(CC)c1ccc(N=O)cc1 | 26.5% | 91.3% | 55.4% | 103% | 66.7% | 96% | 15% | 28.5% | 93% | 52% | 44.9% | 79.7% | 66.9% | -61.1% (active) | 51.8% | 37.9% | 86.5% | 40.3%
7 | Cc1ccc(N2CCN(C(C)C(N)=O)CC2)cc1 (stereo not given) | 154% | 96.8% | 106% | 99% | 104% | 114% | 112% | 106% | 117% | 106% | 102% | 88.9% | 114% | 107% | 106% | 98.3% | 102% | 112%
8 | C=C1C(=O)O[C@H]2[C@H]1CC/C(Cn1cc(CNC(=O)c3cc4ccccc4[nH]3)nn1)=C\CC[C@@]1(C)O[C@@H]21 | 4.37% (active) | -11.5% (active) | 44.8% | 110% | 83% | 106% | 71% | 3.43% (active) | 99.9% | 101% | 48.7% | 87.9% | 26.5% | -32.5% (active) | 9.93% (active) | 4.22% (active) | 96% | 68.9%
9 | CCN(CC)c1ccc(/C=C2\Oc3ccc(O)c(I)c3C2=O)cc1 | 2.38% (active) | 32.3% | 61.7% | 95.1% | 81.5% | 79.5% | 40.4% | 19.1% | 75.4% | 37.9% | 55.1% | 54.4% | 16.7% | 43.2% | 26.9% | 33.9% | 97.2% | 43.3%
10 | CC1=C(C#N)C(=O)NC(C)C1 (stereo not given) | 110% | 105% | 102% | 95.5% | 110% | 103% | 105% | 103% | 97.2% | 102% | 91.4% | 101% | 107% | 106% | 101% | 110% | 79.8% | 107%
11 | C=C1C(=O)O[C@H]2[C@H]1CC/C(Cn1cc(-c3cccc(Cl)c3)nn1)=C\CC[C@@]1(C)O[C@@H]21 | -3.12% (active) | -34% (active) | -43.7% (active) | -36.7% (active) | -71.3% (active) | 80.8% | -50.4% (active) | -92.8% (active) | -0.629% (active) | 10.7% | -43.7% (active) | -49.5% (active) | -78.6% (active) | -77.8% (active) | -46.8% (active) | -84.8% (active) | -85.5% (active) | 12.9%
12 | COc1cc(/C=C/C(=O)c2ccc(Nc3ncnc4cc(OC)c(OC)cc34)cc2)cc(OC)c1 | 30.6% | -2.38% (active) | 95.3% | 112% | 107% | 116% | 99.5% | 104% | 97.3% | 97.3% | 100% | 105% | 51.8% | 109% | 73% | 30.8% | 106% | 82.9%
13 | CCO/C=N/C1=C(C#N)C(c2ccc(Cl)cc2)c2c(c3ccc(C)cc3[nH]c2=O)O1 (stereo not given) | 86.7% | 30.2% | 89.7% | 83.1% | 85% | 85.7% | 68.4% | 103% | 48.8% | 96.1% | 78.4% | 86.7% | 90.7% | 84.6% | 78.7% | 82.4% | 99.5% | 97.1%
14 | CC(C)(C)Nc1c(-c2cccs2)nc2ncccn12 | 92.4% | 94.2% | 104% | 108% | 103% | 99.9% | 102% | 102% | 97.8% | 104% | 93.1% | 105% | 107% | 103% | 93.8% | 98.6% | 100% | 97.5%
15 | Cc1c(C(=O)/C=C/c2csc3ccccc23)[n+](=O)c2ccccc2n1[O-] | 13.5% | 7.86% (active) | 21.1% | 94.5% | 43.5% | 76.4% | 16.6% | -38.8% (active) | 93.9% | 22.5% | 21.5% | 20.1% | 67.7% | 26.3% | 9.38% (active) | 16% | 78.5% | 48.4%
